# Test results as given in the supplement of paper PMC8728848.
# About 410 targets per protein were measured; listed, in parts, are those with the strongest signals and a random draw of the rest.
# B1: Cohesin-hMARCO (Homo sapiens) (protein)
# chain: LDDLDAVRIKVDTVNAKPGDTVRIPVRFSGIPSKGIANCDFVYSYDPNVLEIIEIEPGDIIVDPNPDKSFDTAVYPDRKIIVFLFAEDSGTGAYAITKDGVFATIVAKVKEGAPNGLSVIKFVEVGGFANNDLVEQKTQFFDGGANVGDTTEPATPTTPVTTPTTTDDLDAASVRIVGSSNRGRAEVYYSGTWGTICDDEWQNSDAIVFCRMLGYSKGRALYKVGAGTGQIWLDNVQCRGTESTLWSCTKNSWGHHDCSHEEDAGVECSVHHHHHH
# Columns and labels:
# Experiment in all cases: glycan array binding signal (z-score within array); higher = stronger binding
# Conditions in all cases: glycan notation: IUPAC condensed, linker removed
# [1] = target: Fuc(a1-2)Gal(b1-3)GalNAc(b1-3)Gal
# Method in brief: (§1)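 Arrays were curated from the Consortium for Functional Glycomics database, 3228 in total, and kept only where the protein sequence was available. Binding is expressed as a within-array Z-score. This score was averaged across arrays of the same protein sequence at different concentrations or buffers and across linkers, and negative values can be read as non-binding.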
# Fuc(a1-2)Gal(b1-4)Glc = target: Fuc(a1-2)Gal(b1-4)Glc
# Method in brief: as §1
# [2] = target: Fuc(a1-2)Gal(b1-4)GlcNAc(b1-2)Man(a1-3)[Fuc(a1-2)Gal(b1-4)GlcNAc(b1-2)Man(a1-6)]Man(b1-4)GlcNAc(b1-4)[Fuc(a1-6)]GlcNAc
# Method in brief: as §1
# [3] = target: Fuc(a1-2)[Gal(a1-3)]Gal(b1-3)GalNAc(b1-3)Gal(a1-4)Gal(b1-4)Glc
# Method in brief: as §1
# [4] = target: Fuc(a1-2)[Gal(a1-3)]Gal(b1-3)GlcNAc
# Method in brief: as §1
# [5] = target: Fuc(a1-2)[Gal(a1-3)]Gal(b1-4)GlcNAc(b1-2)Man(a1-3)[Fuc(a1-2)[Gal(a1-3)]Gal(b1-4)GlcNAc(b1-2)Man(a1-6)]Man(b1-4)GlcNAc(b1-4)GlcNAc
# Method in brief: as §1
# [6] = target: Fuc(a1-2)[Gal(a1-3)]Gal(b1-4)GlcNAc(b1-6)GalNAc
# Method in brief: as §1
# Gal(a1-3)Gal(b1-3)GlcNAc = target: Gal(a1-3)Gal(b1-3)GlcNAc
# Method in brief: as §1
# [7] = target: Gal(a1-3)Gal(b1-3)GlcNAc(b1-6)GalNAc
# Method in brief: as §1
# [8] = target: Gal(a1-3)Gal(b1-4)GlcNAc(b1-3)GalNAc
# Method in brief: as §1
# Gal(a1-4)GlcNAc = target: Gal(a1-4)GlcNAc
# Method in brief: as §1
# Gal(b1-3)Gal = target: Gal(b1-3)Gal
# Method in brief: as §1
# Gal(b1-3)Gal(b1-4)GlcNAc = target: Gal(b1-3)Gal(b1-4)GlcNAc
# Method in brief: as §1
# [9] = target: Gal(b1-3)GlcNAc(a1-6)Gal(b1-4)GlcNAc
# Method in brief: as §1
# Gal(b1-3)GlcNAc(b1-2)Man = target: Gal(b1-3)GlcNAc(b1-2)Man
# Method in brief: as §1
# [10] = target: Gal(b1-3)GlcNAc(b1-3)Gal(b1-3)GlcNAc
# Method in brief: as §1
# [11] = target: Gal(b1-3)GlcNAc(b1-6)GalNAc
# Method in brief: as §1
# [12] = target: Gal(b1-3)[Fuc(a1-4)]GlcNAc(b1-3)Gal(b1-3)[Fuc(a1-4)]GlcNAc
# Method in brief: as §1
# Gal(b1-4)Glc6S = target: Gal(b1-4)Glc6S
# Method in brief: as §1
# [13] = target: Gal(b1-4)GlcNAc(a1-6)Gal(b1-4)GlcNAc
# Method in brief: as §1
# Gal(b1-4)GlcNAc(b1-2)Man = target: Gal(b1-4)GlcNAc(b1-2)Man
# Method in brief: as §1
# [14] = target: Gal(b1-4)GlcNAc(b1-3)Gal(b1-3)GlcNAc
# Method in brief: as §1
# [15] = target: Gal(b1-4)GlcNAc(b1-3)Gal(b1-4)GlcNAc(b1-3)Gal(b1-4)GlcNAc(b1-2)Man(a1-3)[Gal(b1-4)GlcNAc(b1-3)Gal(b1-4)GlcNAc(b1-3)Gal(b1-4)GlcNAc(b1-2)Man(a1-6)]Man(b1-4)GlcNAc(b1-4)GlcNAc
# Method in brief: as §1
# [16] = target: Gal(b1-4)GlcNAc(b1-6)GalNAc
# Method in brief: as §1
# Gal3S(b1-3)GalNAc = target: Gal3S(b1-3)GalNAc
# Method in brief: as §1
# Gal3S(b1-4)Glc = target: Gal3S(b1-4)Glc
# Method in brief: as §1
# [17] = target: Gal3S(b1-4)[Fuc(a1-3)]GlcNAc
# Method in brief: as §1
# [18] = target: Gal3S(b1-4)[Fuc(a1-3)]GlcNAc6S
# Method in brief: as §1
# Gal4S(b1-4)GlcNAc = target: Gal4S(b1-4)GlcNAc
# Method in brief: as §1
# Gal6S(b1-4)GlcNAc = target: Gal6S(b1-4)GlcNAc
# Method in brief: as §1
# GalNAc(b1-3)Gal = target: GalNAc(b1-3)Gal
# Method in brief: as §1
# Glc(a1-4)Glc = target: Glc(a1-4)Glc
# Method in brief: as §1
# [19] = target: GlcNAc(a1-4)Gal(b1-4)GalNAc
# Method in brief: as §1
# [20] = target: GlcNAc(a1-4)Gal(b1-4)GlcNAc(b1-3)Gal(b1-4)[Fuc(a1-3)]GlcNAc(b1-3)Gal(b1-4)[Fuc(a1-3)]GlcNAc
# Method in brief: as §1
# [21] = target: GlcNAc(b1-2)Man(a1-3)[GlcNAc(b1-2)Man(a1-6)]Man(b1-4)GlcNAc(b1-4)GlcNAc
# Method in brief: as §1
# [22] = target: GlcNAc(b1-3)Gal(b1-4)GlcNAc(b1-3)Gal(b1-4)GlcNAc(b1-2)Man(a1-3)[GlcNAc(b1-3)Gal(b1-4)GlcNAc(b1-3)Gal(b1-4)GlcNAc(b1-2)Man(a1-6)]Man(b1-4)GlcNAc(b1-4)[Fuc(a1-6)]GlcNAc
# Method in brief: as §1
# [23] = target: GlcNAc(b1-3)Gal(b1-4)GlcNAc(b1-6)[GlcNAc(b1-3)Gal(b1-3)]GalNAc
# Method in brief: as §1
# GlcNAc(b1-3)GalNAc = target: GlcNAc(b1-3)GalNAc
# Method in brief: as §1
# [24] = target: Man(a1-2)Man(a1-2)Man(a1-3)Man
# Method in brief: as §1
# [25] = target: Man(a1-2)Man(a1-6)[Man(a1-3)]Man(a1-6)[Man(a1-2)Man(a1-2)Man(a1-3)]Man
# Method in brief: as §1
# [26] = target: Man(a1-3)[Man(a1-6)]Man(b1-4)GlcNAc(b1-4)[Fuc(a1-6)]GlcNAc
# Method in brief: as §1
# Man(a1-6)Man = target: Man(a1-6)Man
# Method in brief: as §1
# [27] = target: Neu5Ac(a2-3)Gal(b1-3)GlcNAc6S
# Method in brief: as §1
# [28] = target: Neu5Ac(a2-3)Gal(b1-3)[Neu5Ac(a2-6)]GalNAc
# Method in brief: as §1
# Neu5Ac(a2-3)Gal(b1-4)Glc = target: Neu5Ac(a2-3)Gal(b1-4)Glc
# Method in brief: as §1
# [29] = target: Neu5Ac(a2-3)Gal(b1-4)GlcNAc(b1-2)Man
# Method in brief: as §1
# [30] = target: Neu5Ac(a2-3)Gal(b1-4)GlcNAc(b1-2)[Neu5Ac(a2-3)Gal(b1-4)GlcNAc(b1-4)]Man(a1-3)[GlcNAc(b1-4)][Neu5Ac(a2-3)Gal(b1-4)GlcNAc(b1-2)[Neu5Ac(a2-3)Gal(b1-4)GlcNAc(b1-6)]Man(a1-6)]Man(b1-4)GlcNAc(b1-4)GlcNAc
# Method in brief: as §1
# [31] = target: Neu5Ac(a2-3)Gal(b1-4)GlcNAc(b1-3)Gal(b1-4)GlcNAc
# Method in brief: as §1
# [32] = target: Neu5Ac(a2-3)Gal(b1-4)GlcNAc(b1-3)Gal(b1-4)GlcNAc(b1-6)[Gal(b1-3)]GalNAc
# Method in brief: as §1
# [33] = target: Neu5Ac(a2-3)Gal(b1-4)GlcNAc(b1-6)[Gal(b1-3)]GalNAc
# Method in brief: as §1
# [34] = target: Neu5Ac(a2-3)Gal(b1-4)[Fuc(a1-3)]GlcNAc(b1-3)Gal(b1-4)[Fuc(a1-3)]GlcNAc(b1-3)Gal(b1-4)[Fuc(a1-3)]GlcNAc
# Method in brief: as §1
# Neu5Ac(a2-6)Gal(b1-4)Glc = target: Neu5Ac(a2-6)Gal(b1-4)Glc
# Method in brief: as §1
# [35] = target: Neu5Ac9Ac(a2-3)Gal(b1-3)GlcNAc
# Method in brief: as §1
# [36] = target: Neu5Gc(a2-3)Gal(b1-4)GlcNAc(b1-3)Gal(b1-4)GlcNAc(b1-2)Man(a1-3)[Neu5Gc(a2-3)Gal(b1-4)GlcNAc(b1-3)Gal(b1-4)GlcNAc(b1-2)Man(a1-6)]Man(b1-4)GlcNAc(b1-4)GlcNAc
# Method in brief: as §1
binder,measurement,setting,value
B1,glycan array binding signal (z-score),[1],3.9
same,glycan array binding signal (z-score),Fuc(a1-2)Gal(b1-4)Glc,0.78
same,glycan array binding signal (z-score),[2],-0.156
same,glycan array binding signal (z-score),[3],-0.528
same,glycan array binding signal (z-score),[4],2.72
same,glycan array binding signal (z-score),[5],-0.358
same,glycan array binding signal (z-score),[6],-0.528
same,glycan array binding signal (z-score),Gal(a1-3)Gal(b1-3)GlcNAc,11.2
same,glycan array binding signal (z-score),[7],2.88
same,glycan array binding signal (z-score),[8],-0.296
same,glycan array binding signal (z-score),Gal(a1-4)GlcNAc,-0.083
same,glycan array binding signal (z-score),Gal(b1-3)Gal,-0.397
same,glycan array binding signal (z-score),Gal(b1-3)Gal(b1-4)GlcNAc,-0.262
same,glycan array binding signal (z-score),[9],-0.309
same,glycan array binding signal (z-score),Gal(b1-3)GlcNAc(b1-2)Man,-0.288
same,glycan array binding signal (z-score),[10],-0.434
same,glycan array binding signal (z-score),[11],1.7
same,glycan array binding signal (z-score),[12],5.33
same,glycan array binding signal (z-score),Gal(b1-4)Glc6S,-0.057
same,glycan array binding signal (z-score),[13],0.044
same,glycan array binding signal (z-score),Gal(b1-4)GlcNAc(b1-2)Man,-0.48
same,glycan array binding signal (z-score),[14],-0.462
same,glycan array binding signal (z-score),[15],0.365
same,glycan array binding signal (z-score),[16],1.21
same,glycan array binding signal (z-score),Gal3S(b1-3)GalNAc,0.13
same,glycan array binding signal (z-score),Gal3S(b1-4)Glc,3.03
same,glycan array binding signal (z-score),[17],-0.386
same,glycan array binding signal (z-score),[18],3.73
same,glycan array binding signal (z-score),Gal4S(b1-4)GlcNAc,-0.154
same,glycan array binding signal (z-score),Gal6S(b1-4)GlcNAc,-0.215
same,glycan array binding signal (z-score),GalNAc(b1-3)Gal,3.14
same,glycan array binding signal (z-score),Glc(a1-4)Glc,-0.037
same,glycan array binding signal (z-score),[19],-0.39
same,glycan array binding signal (z-score),[20],-0.104
same,glycan array binding signal (z-score),[21],-0.381
same,glycan array binding signal (z-score),[22],-0.453
same,glycan array binding signal (z-score),[23],-0.586
same,glycan array binding signal (z-score),GlcNAc(b1-3)GalNAc,-0.3
same,glycan array binding signal (z-score),[24],3.08
same,glycan array binding signal (z-score),[25],-0.013
same,glycan array binding signal (z-score),[26],-0.571
same,glycan array binding signal (z-score),Man(a1-6)Man,3.28
same,glycan array binding signal (z-score),[27],0.039
same,glycan array binding signal (z-score),[28],-0.255
same,glycan array binding signal (z-score),Neu5Ac(a2-3)Gal(b1-4)Glc,-0.436
same,glycan array binding signal (z-score),[29],0.296
same,glycan array binding signal (z-score),[30],-0.288
same,glycan array binding signal (z-score),[31],-0.514
same,glycan array binding signal (z-score),[32],-0.369
same,glycan array binding signal (z-score),[33],-0.481
same,glycan array binding signal (z-score),[34],-0.404
same,glycan array binding signal (z-score),Neu5Ac(a2-6)Gal(b1-4)Glc,-0.411
same,glycan array binding signal (z-score),[35],4.33
same,glycan array binding signal (z-score),[36],0.016
